Data taken from PubChem BioAssay AID588463 (National Center for Advancing Translational Sciences (NCATS), 2011).
Screen size: about 1,200 compounds; about 15 (1%) were called active. Another 7% or so got no clear call; they are omitted. Calls come from the whole dose curve; as a rule, active = well fitted activation curve with a large enough effect; inconclusive = small, poorly fitted or top-dose-only effect; inactive = flat fitted curve, though single readings scatter. The list comes from a sample in which actives are over-represented; it also holds similar structures and randomly drawn compounds.

The molecules below were run against Beta-2 adrenergic receptor (Homo sapiens) (UniProt P07550) (assay: qHTS assay of beta-arrestin-biased ligands of beta2-adrenergic receptor: Hit Validation). Details: cell-based beta-arrestin recruitment to beta2AR; Potency: activation; series mostly up to 46.1 µM.
Description: The concept of biased agonism is an emerging concept of molecular pharmacology which proposes that seven transmembrane receptors (7TMRs) or G protein-coupled receptors (GPCRs), exist in multiple signaling conformations and complexes and that ligands (either agonists or antagonists) can induce signaling biased responses for distinct signal transduction cascades.
Furthermore, accumulating evidence over the last decade has drawn attention to a novel function of beta-arrestins as signal transducers that scaffold various signaling molecules upon activation of 7TMRs. […] This beta-arrestin-biased signaling presumably leads to distinct physiological outcomes from those by G protein activation.
Additionally, the active receptor conformations which […] on this beta-arrestin signaling are likely different from those activating G protein signaling
The goal of this screening project will be to discover and optimize novel beta-arrestin-biased ligands for beta2-AR signaling. A luminescent cell-based assay for beta2-AR-mediated agonism, known as the Tango assay, has been validated in which ligand binding of a recombinant beta2-AR and subsequent recruitment of a recombinant beta-arrestin lead to the release of the transcriptional activator tTA, which upregulates transcription of a tTA-responsive luciferase gene.
NIH Molecular Libraries Probe Production Network [MLPCN]
NIH Chemical Genomics Center [NCGC]
PI: Bryan Roth (UNC) and Bob Lefkowitz (Duke)
NCGC Assay Protocol Summary:
Tango cells were dispensed into white, solid, tissue-culture-treated 1536-well plates at 1500 cells/well in DMEM, containing 1% fetal bovine serum (FBS). Then, 23 nL of compounds or DMSO were delivered to each well using a pin tool. Plates were incubated at 37 degrees C, 5% CO2 for 18 hr. Then 2.5 uL luminescent substrate mix (in-house prepared: 150 mM Tris-Cl, pH 7.6, 3 mM MgCl2, 1% Triton X-100, 5 mM DTT, 0.5 mM CoA, 0.15 mM ATP, 0.44 mM D-luciferin, final concentrations) was added to each well. Plates were then incubated for 15 minutes at room temperature, and subsequently measured on a ViewLux plate reader for luminescent signal using a clear filter with a 10 second exposure and 2x binning. The %Activity was determined from the corrected luminescence values.
Concentration-response curves were fitted to the signals arising from the resulting luminescence. The concentration-effect curves were then classified based on curve quality (r2), response magnitude and degree of measured activity, and compounds were subsequently categorized based on their curve class.
Keywords: biased agonism, beta2-AR, beta-arrestin, GPCR, 7TMR, Tango, luminescence, MLSMR, MLPCN, NIH Roadmap, qHTS, NCGC

Chain of Beta-2 adrenergic receptor (Homo sapiens) (P07550 whole entry, looked up): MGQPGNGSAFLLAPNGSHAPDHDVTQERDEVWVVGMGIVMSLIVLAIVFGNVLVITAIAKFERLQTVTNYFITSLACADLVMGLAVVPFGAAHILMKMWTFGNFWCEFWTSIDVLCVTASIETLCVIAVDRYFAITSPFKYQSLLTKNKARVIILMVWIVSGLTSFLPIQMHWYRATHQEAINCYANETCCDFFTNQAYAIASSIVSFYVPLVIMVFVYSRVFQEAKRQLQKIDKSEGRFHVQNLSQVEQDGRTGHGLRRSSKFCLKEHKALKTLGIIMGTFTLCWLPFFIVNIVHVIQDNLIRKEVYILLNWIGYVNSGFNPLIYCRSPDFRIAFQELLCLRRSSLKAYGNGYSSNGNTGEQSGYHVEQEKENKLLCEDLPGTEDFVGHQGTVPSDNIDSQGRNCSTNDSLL

Potency, inactive:
CCCCCOCC1CC(C/C(C)=N/NC(N)=S)C(=O)O1 (configuration not stated)
C/C(=N\NC(=S)NC(C)C)c1ccccc1
Cc1cccc(NC(=S)NC(=O)c2cccs2)n1
S=C(N/N=C/c1ccc(Cl)c(Cl)c1)Nc1ccccc1Cl
S=C(NCc1ccccn1)Nc1ccc(Cl)c(Cl)c1
COC(=O)C1=C(C)NC(=S)NC1c1ccc(-c2cc(Cl)ccc2Cl)o1 (configuration not stated)
C/C=C/C=N/NC(=O)CN(c1ccc(Br)cc1)S(=O)(=O)c1ccccc1
Cc1ccc(SCc2cc(=O)[nH]c(/N=C(\N)Nc3ccc(C)c(C)c3)n2)cc1
COc1ccc(-c2c(-c3ccccc3)c(C(=O)C(=O)NCCCN(C)C)n3ccc4cc(OC)c(OC)cc4c23)cc1OC
COc1ccc2c(c1)c1ncn(CCN3CCCCC3)c(=O)c1n2C
COc1ccccc1NS(=O)(=O)c1cc(NC(=O)CNC(=O)c2ccc(C)s2)ccc1Cl
Cc1ccc(C2=NOC(C)(c3nnc(-c4ccc(F)cc4)o3)C2)cc1 (configuration not stated)
CNC(=S)N/N=C1\CC(c2ccccc2)Oc2ccccc21 (configuration not stated)
CCNC(=S)N/N=C/c1sccc1C
CCOC(=O)C1CCN(C(=O)Nc2c(-c3ccccc3)noc2C)CC1
CCCNC(=O)c1ccc(N2CCC3(CC2)CC(c2cccc(Br)c2)=NO3)c(NC(=O)c2ccc(Br)cc2)c1
Cc1ccc(C)c(NC(=S)NNc2ccc(F)cc2F)c1
COc1ccc(OC)c(NC(=O)Cn2c(CCC(=O)O)ccc2-c2ccccc2)c1
CCOc1ccccc1C1C2CCCCC2(O)CCN1C(=O)c1cccs1 (configuration not stated)
O=C(Oc1c(CN2CCOCC2)cc(Cl)c2cccnc12)c1ccccc1Br
CCC1CCCCN1CC(=O)Nc1cc(C)nn1-c1nc(C)cc(C)n1 (configuration not stated)
O=C(N/N=C/C(Br)=C\c1ccccc1)c1n[nH]c2c1CCC2
